The source of these data is article PMC7819943, “Rice protein-binding microarrays: a tool to detect cis-acting elements near promoter regions in rice”.

Over roughly 68,000 sequences, “fluorescence intensity (a.u.)” has its median near 9,100; the highest 2% begin near 16,000. Shown is part of a subset that was picked to be rich in the highest values.

Chain of OsWRKY34 (Q0JBA9 entry or part of it): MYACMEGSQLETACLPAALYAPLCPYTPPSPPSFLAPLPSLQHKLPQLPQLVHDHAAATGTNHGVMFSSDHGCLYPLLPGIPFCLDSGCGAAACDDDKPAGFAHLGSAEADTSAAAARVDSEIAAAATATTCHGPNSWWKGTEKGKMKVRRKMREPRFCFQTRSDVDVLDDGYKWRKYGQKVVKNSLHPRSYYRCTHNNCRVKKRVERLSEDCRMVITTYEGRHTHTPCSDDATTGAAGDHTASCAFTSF

The experiment addresses OsWRKY34 (Oryza sativa, UniProt Q0JBA9 1-250). In words: protein-binding microarray (RPBM); PBS, 2% BSA, 51.3 ng/ul salmon testes DNA, 50 uM zinc acetate, 200 nM TF, 25 C, 1 h; high values mean tight binding. Particulars: protein: recombinant; tags: N-terminal polyhistidine and DsRed monomer fusion (pET32a); label: CyDye5-dUTP incorporated in the synthesized complementary strand; 3' TTTTT single-stranded linker to array surface; dsDNA, one strand shown. The method in brief: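 The binding signal is fluorescence intensity per array feature (arbitrary units). Readings came from an Axon 4000B scanner after a washed, 2% BSA-blocked, double-stranded custom Agilent array had been incubated for 1 h at 25 °C with 200 nM protein and 50 µM zinc acetate. The protein was a Ni–NTA-purified transcription factor fused N-terminally to polyhistidine and DsRed, expressed in E. coli BL21-CodonPlus.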
Take “TCTTCTTCTTGTTTCGGCTTCCGCCTCCGTCCCGCGCGCGCGGAGTCACCTAGTGCAG”: the binding signal was 13800 fluorescence intensity (a.u.).

With “GCTTTTCTCTTCCTTTTCGCTCGCTCTCAAGGCCCATAACCGGAGTCACCTAGTGCAG”, the binding signal was 9530 fluorescence intensity (a.u.).

For “TGGTTTGCGGTGGTGCGCGCGCGGCTTCTTCTCGGGGTGGCGGAGTCACCTAGTGCAG”, the binding signal was 9070 fluorescence intensity (a.u.).

Turning to “TCATTCCTATGTTTTTTCTGTGTTTTGCAATTCTCTGTTTCGGAGTCACCTAGTGCAG”, the binding signal is 14900 fluorescence intensity (a.u.).

For “GGGATGTCTTGGCTTTTTTTTTTTCTTCACCGAGCAATCGCGGAGTCACCTAGTGCAG”, the binding signal was 13400 fluorescence intensity (a.u.).

For “GACATAAGTTTATTATCTATATCCATAGTACGTTTAATCCCGGAGTCACCTAGTGCAG”, the binding signal was 10100 fluorescence intensity (a.u.).

For the sequence “GCTAGATTGGATAAGGAGGGGAGGAGGGTGGAGGGGAGGGCGGAGTCACCTAGTGCAG”, the binding signal was 22700 fluorescence intensity (a.u.).

Take “TTTTTCTTGTGCTCTATCCATCCATGCCATGCCATTCATCCGGAGTCACCTAGTGCAG”: the binding signal is 10200 fluorescence intensity (a.u.).

With “GTGATGTGCTGCAACCTCGCCGCCAGCCGCGCCCTGTGCGCGGAGTCACCTAGTGCAG”, the binding signal was 8560 fluorescence intensity (a.u.).

Turning to “GCTGTTGACTTTCGACCTACGTTTGACCATTCGTTTTATTCGGAGTCACCTAGTGCAG”, the binding signal was 20600 fluorescence intensity (a.u.).

With “AAAAATATTTGACAGCGTTGACTTTTTAGTGCGTATTTGACGGAGTCACCTAGTGCAG”, the binding signal was 42800 fluorescence intensity (a.u.).

As for “CTCGCCTGACCCTGTCAAACGCCGGGCCGCGGACCCCGCCCGGAGTCACCTAGTGCAG”, the binding signal is 8970 fluorescence intensity (a.u.).

As to “CTACTATTGCGTTGTTTTATTTTGGCCAGTTTATTTCAAACGGAGTCACCTAGTGCAG”, the binding signal is 13400 fluorescence intensity (a.u.).

As to “TTGGTGAGGGTTTGGGTTTGGTGGTGGAGTGGAGTGGAGTCGGAGTCACCTAGTGCAG”, the binding signal was 10700 fluorescence intensity (a.u.).

For the sequence “GTGTCATTCTCCTCACACGCCGGTCTCCATGAGCGAGTTTCGGAGTCACCTAGTGCAG”, the binding signal is 8110 fluorescence intensity (a.u.).

Regarding “CCTCAACCGTGACTCAGTTATTCAGTTCGACACCCAGCCGCGGAGTCACCTAGTGCAG”, the binding signal was 8070 fluorescence intensity (a.u.).

For “AAATTTGTTATTTTTGTTTCGAATTATATAATTCGAATTTCGGAGTCACCTAGTGCAG”, the binding signal was 9450 fluorescence intensity (a.u.).

As to “AACACCACGCCGCGCGCTCCACGGCAACGCAACGCAGGAACGGAGTCACCTAGTGCAG”, the binding signal was 8720 fluorescence intensity (a.u.).

Turning to “CTCGTCATTGTTCCCATGTTTTTCTATTTCATTTCTAATTCGGAGTCACCTAGTGCAG”, the binding signal was 9350 fluorescence intensity (a.u.).

“GGGTTTTGCTTTTGCTGTTGTCTTGGGCTTGGGCCTTTGCCGGAGTCACCTAGTGCAG”: the binding signal was 8660 fluorescence intensity (a.u.).

Consider “GCCTGTTTCTCCTTCGGCTGATGATATCTGTGCTGTTTTTCGGAGTCACCTAGTGCAG”, for which the binding signal was 8550 fluorescence intensity (a.u.).

On to “TCCCGCTTCTCCTCCGTCGCTCTCCGCCGCCGCCGCCACCCGGAGTCACCTAGTGCAG”, for which the binding signal is 10200 fluorescence intensity (a.u.).

Turning to “GGTTCTTTGTTTCCGTTTGCTTTACCATTTTTGTTCCTTTCGGAGTCACCTAGTGCAG”, the binding signal is 10000 fluorescence intensity (a.u.).

With “AGGAGGTGGTATTATTTTTTTTTTGGTAGAGAGGGGAGGGCGGAGTCACCTAGTGCAG”, the binding signal was 16500 fluorescence intensity (a.u.).

As for “GAGGGAGGGAGGGAGGGAGACCGCGAGTGTGAGTGACTGCCGGAGTCACCTAGTGCAG”, the binding signal is 10200 fluorescence intensity (a.u.).

Consider “CTAAATATTTGACGCCGTTGACTTTTTAAAACATGTTTGACGGAGTCACCTAGTGCAG”, for which the binding signal was 30500 fluorescence intensity (a.u.).

With “TTGACACTGTTGACTTTTTAATATATGTTTGACTGTTCGTCGGAGTCACCTAGTGCAG”, the binding signal is 20400 fluorescence intensity (a.u.).

On to “GCTAGCGCTGCCGCCCTACTCTTGATCCTAAATATTCATTCGGAGTCACCTAGTGCAG”, for which the binding signal is 8210 fluorescence intensity (a.u.).

“TGGATGATTTTGCCATTTTTTTCATTGCTGGTGCGGTGGTCGGAGTCACCTAGTGCAG”: the binding signal is 8460 fluorescence intensity (a.u.).

As for “CAACGGCGGTGGCGGCGGCGGCGGCGGCGGGGCGGCGTCGCGGAGTCACCTAGTGCAG”, the binding signal was 8370 fluorescence intensity (a.u.).

With “GGCAATCCGGTGCTCCTTGTCTGAACTCTCTCAATCTCAACGGAGTCACCTAGTGCAG”, the binding signal is 8040 fluorescence intensity (a.u.).

As for “TGAATTGGGAAATTTCGGTGTTTTTTTTCTTCTTTTTTTTCGGAGTCACCTAGTGCAG”, the binding signal was 8740 fluorescence intensity (a.u.).

For the sequence “AATCAGAATATTACCTTCTTGTATTTGTTCTCTGTAGGAACGGAGTCACCTAGTGCAG”, the binding signal was 8870 fluorescence intensity (a.u.).

On to “TTTTTTCGGTCTCGGTATCGGTCTTTTCGGTTCGATCTTACGGAGTCACCTAGTGCAG”, for which the binding signal is 8400 fluorescence intensity (a.u.).

Take “CGGGAGGGCGAGAGGGTTTTCGGAGCGGGAGGGGAAGATGCGGAGTCACCTAGTGCAG”: the binding signal was 15200 fluorescence intensity (a.u.).

For the sequence “TTTTTTTTTCTTTTGGGGCGGAAGGAGTAGTATGGAGTTTCGGAGTCACCTAGTGCAG”, the binding signal was 12300 fluorescence intensity (a.u.).

As to “ATTTTTTCCTCTAATTAAGTCATATCACATCAATTGTTTTCGGAGTCACCTAGTGCAG”, the binding signal is 10200 fluorescence intensity (a.u.).

As for “GTCCTTAAATATTTGACGTCGTTGACTTTTTTTAAAATATCGGAGTCACCTAGTGCAG”, the binding signal was 20900 fluorescence intensity (a.u.).

Take “GATTTGGTGGGTTATAATTTTATAGTAAGAGGGGATTTTACGGAGTCACCTAGTGCAG”: the binding signal is 16100 fluorescence intensity (a.u.).

In the case of “AGTAGGAGGGTGGGTATTTGCAACAAAATGACTTATGAGGCGGAGTCACCTAGTGCAG”, the binding signal is 12800 fluorescence intensity (a.u.).

As to “GCACACATACACATACTGACAATGATGAGTTGATGACACACGGAGTCACCTAGTGCAG”, the binding signal is 8500 fluorescence intensity (a.u.).

In the case of “CCTTTGACTTTTTGATAAACGTTTGACCTTTCGTCTTATTCGGAGTCACCTAGTGCAG”, the binding signal is 22800 fluorescence intensity (a.u.).

With “ATGATCATAGCCATTTTTCCTCGCTTTAAATATTTGCTACCGGAGTCACCTAGTGCAG”, the binding signal is 8490 fluorescence intensity (a.u.).

Regarding “CTCCGACGACCCCACCGTGCCCACCCCGACCGCCGTCTCGCGGAGTCACCTAGTGCAG”, the binding signal was 9650 fluorescence intensity (a.u.).

Turning to “TTTCCGGTTTTTCCAATATTTTTCGATACCGTTTTCATTTCGGAGTCACCTAGTGCAG”, the binding signal is 12800 fluorescence intensity (a.u.).

Take “ACCTCTAACCGCCACTAGTTTTTTATACTCTTCTCTATAGCGGAGTCACCTAGTGCAG”: the binding signal is 8470 fluorescence intensity (a.u.).

For the sequence “AATCAGATGGAGAGTTGGTTATATGGGTGTTTGGAGAGTTCGGAGTCACCTAGTGCAG”, the binding signal is 8410 fluorescence intensity (a.u.).

As to “AGATACATACGCCCACCCGCCGCGCCCACTTCCGTCCAAACGGAGTCACCTAGTGCAG”, the binding signal is 8490 fluorescence intensity (a.u.).

For “CTCTCATCCGATTCCTGCGTTTTTCCTGTGGTTCAATCATCGGAGTCACCTAGTGCAG”, the binding signal is 17900 fluorescence intensity (a.u.).

Turning to “CTGATTTTCATTTGAGAACAAAGTTTCTACGCATATTACCCGGAGTCACCTAGTGCAG”, the binding signal was 8240 fluorescence intensity (a.u.).

As to “TTTCTTGATTTGGTTGGGATTGGTTGTTCTTGGGCTTATCCGGAGTCACCTAGTGCAG”, the binding signal is 18900 fluorescence intensity (a.u.).

“GACGGGCGGCGGTGGGGCTGACGCGGGCGACGGAGGGGCTCGGAGTCACCTAGTGCAG”: the binding signal was 11500 fluorescence intensity (a.u.).

As for “CTGCCGAAGCAACGGATCTGAATCTACGTACCGAGCTTGTCGGAGTCACCTAGTGCAG”, the binding signal is 64600 fluorescence intensity (a.u.).

On to “CCACTTGTACATATACAACTTGTTTTGTGGGGAGGGGTGTCGGAGTCACCTAGTGCAG”, for which the binding signal is 12700 fluorescence intensity (a.u.).
